Source: PubChem (several laboratories)
697 NFkB inh – inhibitors of PMA/ionomycin-induced NF-kB reporter, 697 cells, primary screen, B-cell NF-kB inhibitor project, cell-based, luminescence, uHTS | hit rate 0.33% among 330,000 | inhibition, % at 4 µM | 697 B-cell NF-kB luciferase reporter, 16 h; in the data active means inhibition above about 35%
Gli-Sufu antag – Gli-Sufu pathway antagonists, primary screen, luciferase luminescence, Sufu-KO-LIGHT cells, uHTS | AID 588413, 2011 | hit rate 0.74% among 340,000 | inhibition, % at 5 µM | Sufu-KO-LIGHT fibroblasts, Gli luciferase reporter luminescence;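 active means inhibition above about 55%, limit read from the data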;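 further: 0% = DMSO-treated cells and 100% = wells with medium but no cells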
Beta cell apopt – inhibitors of cytokine-induced beta cell apoptosis, primary screen, luminescence; hit rate 0.8% among 300,000; protection from apoptosis, % (no concentration beside the values); INS-1E cytokine-induced death, ATP luminescence, 48 h; percent of positive-control rescue, neutral wells zero;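 active means Every replicate reaches about 75%, or at least half do and their mean reaches it too, limit read from the data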;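 further: 0% = cytokine-treated negative control wells and 100% = positive control rescue; higher means more ATP so stronger rescue from cytokine killing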
Jurkat NFkB inh – inhibitors of induced NF-kB luciferase reporter, primary screen, TCR NF-kB activation inhibitor project, cell-based, luminescence, uHTS; Jurkat, PMA/ionomycin-induced NF-kB luciferase reporter; inhibition, % at 4 µM; hit rate 0.53% among 330,000; AID 435003, 2010; in the data active means inhibition above about 50%
Jurkat NFkB conf – PMA/ionomycin-induced NF-kB reporter inhibitors, Jurkat retest, confirmation, T-cell NF-kB inhibitor project, cell-based, luminescence, single concentration | hit rate 27% among 2,700 | AID 435020, 2010 | Jurkat NF-kB luciferase, 16 h | inhibition, % at 4 µM | shares compounds with Jurkat NFkB inh;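 active means inhibition reaching about 45% at 4 µM in either replicate, limit read from the data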;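 further: plate controls were PMA/ionomycin stimulated DMSO wells for no effect and unstimulated DMSO wells for full effect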
697 NFkB conf – PMA/ionomycin-induced NF-kB reporter inhibitors, 697 retest, confirmation, B-cell NF-kB inhibitor project, cell-based, luminescence, single concentration. shares compounds with 697 NFkB inh. 697 B-cell NF-kB luciferase, 16 h. inhibition, % at 4 µM. hit rate 35% among 2,000. AID 449746, 2010; in the data active means inhibition mostly above about 28%, no sharp cut-off; inactive means mostly below about 22%
Gli-Sufu confirm – Gli-SUFU pathway antagonists, confirmation, single concentration, luciferase luminescence, Sufu-KO-LIGHT cells | shares compounds with Gli-Sufu antag | AID 602428, 2012 | inhibition, % at 5 µM | Gli luciferase reporter | hit rate 40% among 2,500;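 active means mean inhibition at 5 µM reaching about 45%, limit read from the data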;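 further: plate controls were DMSO-treated cells for no effect and wells lacking cells for full effect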
SufuKO cytotox – cytotoxicity in Sufu-KO-LIGHT cells, confirmation, cytotoxicity control for Gli-SUFU antagonist project, cell-based, ATP luminescence, single concentration | AID 651994, 2013 | shares compounds with Gli-Sufu antag | cytotoxicity, % at 5 µM | hit rate 32% among 2,500;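 active means mean cytotoxicity at 5 µM above about 25%, limit read from the data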;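 further: cells exposed to compound overnight for roughly 16 to 18 hours; plate controls were DMSO wells with cells for no effect and medium without cells for full effect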
Wnt3a counter – Wnt3a reporter signal inhibition, confirmation, counter-screen for Gli-SUFU antagonist project, Wnt-LIGHT cells, luminescence, single concentration | inhibition, % at 6.25 µM | Wnt3a-driven luciferase reporter | hit rate 20% among 2,500 | shares compounds with Gli-Sufu antag;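 active means mean inhibition above about 25%, limit read from the data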
Numbers without * were called inactive. An excerpt weighted towards active compounds, which were near 1.8% of everything screened.

Screening CCOC(=O)CC1CCCCN1C(=O)c1cc(COc2cccc3cnccc23)on1 (stereo not drawn) returned 697 NFkB inh -35, Gli-Sufu antag 74*, Beta cell apopt 96*, Jurkat NFkB inh 50*, Jurkat NFkB conf 72*, Gli-Sufu confirm 62*, SufuKO cytotox 20 and Wnt3a counter 25.
Screening Cc1ccc(N/C(N)=N/c2nc(CSc3nnc(C)s3)cc(=O)[nH]2)c(C)c1 returned 697 NFkB inh -5, Gli-Sufu antag 52, Beta cell apopt 21, Jurkat NFkB inh 72*, Jurkat NFkB conf 52*, Gli-Sufu confirm 57*, SufuKO cytotox 56* and Wnt3a counter -28.
O=C(Nc1ccc(N2CCCCC2)cc1)c1ccc(F)cc1F was read as 697 NFkB inh -202, Gli-Sufu antag -80, Beta cell apopt 4, Jurkat NFkB inh -175 and Jurkat NFkB conf -69.
`CN(C(=O)c1cccc(NC(=O)Cc2cccc([N+](=O)[O-])c2)c1)C1CCC1` gave 697 NFkB inh 9, Gli-Sufu antag 10, Beta cell apopt 0 and Jurkat NFkB inh 15.
Screening O=C(CNS(=O)(=O)c1ccc2c(c1)OCCCO2)N1CCN(Cc2ccccc2)CC1 returned 697 NFkB inh 19, Gli-Sufu antag 3, Beta cell apopt 2 and Jurkat NFkB inh 4.
`O=c1[nH]c(Nc2nc3ccccc3o2)nc2c1CCCC2` gave 697 NFkB inh -275, Gli-Sufu antag 62*, Beta cell apopt 42, Jurkat NFkB inh 71*, Jurkat NFkB conf -50, 697 NFkB conf -99, Gli-Sufu confirm 64*, SufuKO cytotox 39* and Wnt3a counter 44*.
`CCN(CC)S(=O)(=O)c1cccc(NC(=O)CNc2cccc(S(=O)(=O)N3CCCC3)c2)c1` gave 697 NFkB inh 43*, Gli-Sufu antag 73*, Beta cell apopt 112*, Jurkat NFkB inh 56*, Jurkat NFkB conf 58*, 697 NFkB conf 67*, Gli-Sufu confirm 75*, SufuKO cytotox 38* and Wnt3a counter 21.
Screening CN1/C(=C\C(=O)CSc2cccc[n+]2[O-])C(C)(C)c2ccccc21 returned 697 NFkB inh -2, Gli-Sufu antag 27, Beta cell apopt 14 and Jurkat NFkB inh -23.
Screening CCC(=O)NC(c1ccc(C)cc1)c1ccc2cccnc2c1O (stereo not drawn) returned 697 NFkB inh -6, Gli-Sufu antag 89*, Beta cell apopt 6, Jurkat NFkB inh 55*, Jurkat NFkB conf 76*, Gli-Sufu confirm 82*, SufuKO cytotox 42* and Wnt3a counter 83*.
Nc1nc(Cl)cc(N2CCC(c3cc(-c4ccc(Cl)cc4)n[nH]3)CC2)n1 was read as 697 NFkB inh -8, Gli-Sufu antag 74*, Beta cell apopt 104*, Jurkat NFkB inh 70*, Jurkat NFkB conf 63*, Gli-Sufu confirm 78*, SufuKO cytotox 19 and Wnt3a counter 68*.
`Cn1nc(CC(=O)Nc2ccc3c(c2)CCC3)c2ccccc2c1=O` gave 697 NFkB inh 41*, Gli-Sufu antag 72*, Jurkat NFkB inh 59*, Jurkat NFkB conf 68*, 697 NFkB conf 47*, Gli-Sufu confirm 68*, SufuKO cytotox 41* and Wnt3a counter 3.
`COc1ccc(S(N)(=O)=O)cc1C(=O)OCC(=O)Nc1ncc(Cl)c(C)c1Cl` gave 697 NFkB inh 9, Gli-Sufu antag -8, Beta cell apopt -2 and Jurkat NFkB inh 5.
`Cc1nn(-c2ccccc2)c(C)c1/C=N/NC(=O)c1cc(-c2cccs2)[nH]n1` gave 697 NFkB inh 45*, Gli-Sufu antag 50, Beta cell apopt 37, Jurkat NFkB inh 53*, Jurkat NFkB conf 57*, 697 NFkB conf 51*, Gli-Sufu confirm 61*, SufuKO cytotox 60* and Wnt3a counter -62.
Screening CC(C)(C)C1CCC(OC(=O)C[N+]2(C)CCCCC2)CC1 (stereo not drawn) returned 697 NFkB inh -17, Gli-Sufu antag 53, Beta cell apopt 3, Jurkat NFkB inh 0, Gli-Sufu confirm 33, SufuKO cytotox 12 and Wnt3a counter 1.
CCN(CC)S(=O)(=O)c1ccc(Oc2ccc(S(=O)(=O)N(CC)CC)cc2)cc1 was read as 697 NFkB inh 84*, Gli-Sufu antag 80*, Beta cell apopt 113*, Jurkat NFkB inh 55*, Jurkat NFkB conf 75*, 697 NFkB conf 87*, Gli-Sufu confirm 85*, SufuKO cytotox 45* and Wnt3a counter 29*.
Cc1ccc(NC(=O)Nc2ccc3c(c2)OCO3)cc1F was read as 697 NFkB inh -104, Gli-Sufu antag -114, Beta cell apopt -17, Jurkat NFkB inh -174 and Jurkat NFkB conf -52.
`CCc1ccc(-n2nc3cc(C)c(N)cc3n2)cc1` gave 697 NFkB inh -218, Gli-Sufu antag -84, Beta cell apopt 4, Jurkat NFkB inh -167 and Jurkat NFkB conf -33.
Cc1noc(C(C)C)c1C(=O)Nc1ccc(-c2nnc3n2CCCCC3)cc1 was read as 697 NFkB inh 12, Gli-Sufu antag 2, Beta cell apopt 0 and Jurkat NFkB inh -2.
CCCC(=O)NC(c1ccccc1Cl)c1ccc2cccnc2c1O (stereo not drawn) was read as 697 NFkB inh -5, Gli-Sufu antag 83*, Beta cell apopt 99*, Jurkat NFkB inh 63*, Jurkat NFkB conf 81*, Gli-Sufu confirm 80*, SufuKO cytotox 28* and Wnt3a counter 69*.
Screening C/C(=N\NC(=O)C(C)Oc1ccc([N+](=O)[O-])cc1)c1ccccn1 (stereo not drawn) returned 697 NFkB inh -14, Gli-Sufu antag 88*, Beta cell apopt 90*, Jurkat NFkB inh 61*, Jurkat NFkB conf 13, Gli-Sufu confirm 85*, SufuKO cytotox 33* and Wnt3a counter 56*.
COc1ccc(C(=O)NCCSc2ccccc2)cc1 was read as 697 NFkB inh -204, Gli-Sufu antag -97, Beta cell apopt -2, Jurkat NFkB inh -212 and Jurkat NFkB conf -99.
`C=CCOn1c(C)c(C(C)=O)c2c3nonc3ccc21` gave 697 NFkB inh 0, Gli-Sufu antag -10, Beta cell apopt -6 and Jurkat NFkB inh 9.
